NPC1 promoter act: activators of NPC1 promoter | AID 485313 | Huh7 NPC1 promoter luciferase reporter, 24 h | Potency, µM (highest dose often 9.22 µM), for inactives: top-dose activation, most hits filed as activators | 2.4% of 320,000 active; note: % of control where 0% means no effect; nearly all actives have a fitted effect of over 60% in size
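Stably transfected Huh7 (NPC1 promoter→luciferase), 1500 cells/well in Opti-MEM + 10% FBS, 2 h settle, then compound 24 h at 37 °C. Luminescence after 10 min with Amplite reagent.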
SMN2 splice enh: SMN2 splice variant enhancement; AID 1458; HEK293 SMN2-luciferase splicing reporter, luminescence, 30-36 h; 2.8% of 210,000 active; Potency, µM (top dose mostly 46.1 µM), for the others: top-dose activity change, positive = activation, hits mostly activators; note: % of control where 0% means no effect; nearly all actives have a fitted effect of over 55% in size
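HEK293 cells carry an SMN2 […]–luciferase reporter in which exon 7 inclusion puts luciferase in frame. Cells were plated 10-12 h before compound addition, then incubated 30-36 h at 37C. ONE-Glo luminescence was read; sodium butyrate at 4.5 mM final served as control.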
Rab9 promoter act: activates the Rab9 promoter; 2.8% of 320,000 active; Potency, µM (top dose mostly 9.22 µM), without a hit: top-dose activation, negative = inhibition, actives largely listed as activators; Huh7 Rab9 promoter-luciferase reporter, luminescence, 24 h; note: % of control where 0% means no effect; nearly all actives have a fitted effect of over 60% in size
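Quantitative HTS format; Huh7 Rab9-luciferase reporter cells (1500/well) receive compound 2 h post-plating, incubate 24 h at 37 °C, then get luciferase reagent for 10 min before luminescence reading.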
FLuc counter: firefly luciferase modulation, counter-screen for miR-21 project. Potency, µM (highest dose often 57.5 µM), for the others: top-dose activity change, negative = inhibition, usual class: inhibitors. 6.9% of 360,000 active. purified FLuc, Km substrates, luminescence inhibition;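 note: plate controls were vehicle for no effect and reference inhibitor for full effect; nearly all actives have a fitted effect of over 55% in size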
Target sequence (P08659 whole entry, looked up): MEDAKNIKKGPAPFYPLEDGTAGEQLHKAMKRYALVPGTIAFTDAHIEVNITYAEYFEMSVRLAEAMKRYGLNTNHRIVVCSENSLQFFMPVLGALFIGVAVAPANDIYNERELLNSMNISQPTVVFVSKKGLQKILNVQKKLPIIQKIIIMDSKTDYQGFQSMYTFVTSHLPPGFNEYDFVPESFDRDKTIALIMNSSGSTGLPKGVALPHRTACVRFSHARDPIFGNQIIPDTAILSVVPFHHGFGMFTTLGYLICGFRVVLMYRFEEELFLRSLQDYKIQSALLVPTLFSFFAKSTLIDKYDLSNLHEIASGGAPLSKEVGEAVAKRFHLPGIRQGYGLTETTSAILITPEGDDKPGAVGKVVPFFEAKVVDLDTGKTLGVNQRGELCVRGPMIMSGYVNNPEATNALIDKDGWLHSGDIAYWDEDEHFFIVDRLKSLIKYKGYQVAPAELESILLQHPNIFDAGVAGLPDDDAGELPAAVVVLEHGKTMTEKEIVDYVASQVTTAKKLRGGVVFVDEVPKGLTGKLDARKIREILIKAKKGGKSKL
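Biochemical qHTS of compounds, final roughly 60 µM downward over six points, against 10 nM purified firefly luciferase using Km concentrations of substrates (10 uM D-luciferin, 10 uM ATP) in Tris acetate pH 7.5 buffer; luminescence output.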
ELG1 genotox: inducers of genotoxicity in HEK293T ELG1-luciferase cells; 1.3% of 330,000 active; HEK293T ELG1-luciferase reporter, luminescence, 16 h; Potency, µM (top dose mostly 46 µM), for the others: at the highest dose activity change, positive = activation, most hits filed as activators; AID 504466; note: % of control where 0% means no effect; nearly all actives have a fitted effect of over 60% in size
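Cells (2,000/well) expressing the ELG1-luciferase fusion are dosed by pin tool and kept 16 hr at 37 °C, 5% CO2. Signal comes from ONE-Glo luciferase reagent after 30 min at room temperature.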
p53 reactivator: re-activators of mutant p53 | 0.063% of 320,000 active | Potency, µM (highest dose often 92.2 µM), without a hit: at the top dose activity change, positive = activation, most hits filed as activators | H1299 p53-A138V BP100-luciferase reporter, luminescence, 24 h; note: % of control where 0% means no effect; nearly all actives have a fitted effect of over 45% in size
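p53-null H1299 cells stably carrying temperature-sensitive p53-A138V and a BP100-luciferase reporter were pinned with compounds (4-point, 1:5 series) and held 24 hrs at 37 deg C. Luminescence was read 10 min after detection reagent.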
* hit, by the source's call; [ ] = dose if it differs, or a comment. A selection: hits, their analogues and other compounds. The true share with any hit is near 7.3%. Calls come from the whole dose curve; as a rule, active = well fitted curve in the direction sought with a large enough effect; inconclusive = small, poorly fitted or top-dose-only effect, or another doubt; inactive = no such curve, though single readings can be large; an effect the other way counts as inactive or inconclusive. Potency is the fitted concentration of half-maximal effect.

Screening CCn1cc(Br)c(C(=O)Nc2ccc(C(=O)OC(C)C)cc2)n1 returned NPC1 promoter act inconclusive, SMN2 splice enh -10%, Rab9 promoter act inconclusive, FLuc counter 15µM*, ELG1 genotox -2% and p53 reactivator 7%.
For Cc1cc(NC(=O)COC(=O)c2cc3c(s2)CCC(C)C3)no1 (configuration not stated) the results were NPC1 promoter act 8%, SMN2 splice enh -12%, Rab9 promoter act -3%, FLuc counter 0%, ELG1 genotox 0% and p53 reactivator 5%.
Screening COc1ccc(S(=O)(=O)Nc2cc(-c3cn4cccc(C)c4n3)ccc2C)cc1C returned SMN2 splice enh 18% and FLuc counter inconclusive.
Screening Cc1cccc(-n2cc(CNCCN3CCOC3=O)c(-c3cccc(F)c3)n2)c1 returned NPC1 promoter act -1%, Rab9 promoter act 12%, FLuc counter 9.5µM*, ELG1 genotox 3% and p53 reactivator 0%.
`CCCC(=O)Nc1cccc(-c2nc3ccccc3o2)c1` gave NPC1 promoter act 5%, SMN2 splice enh 34%, Rab9 promoter act 10%, FLuc counter inconclusive, ELG1 genotox -1% and p53 reactivator -4%.
Screening O=C(CN1C(=O)C2(SCC(=O)N2c2cccc(F)c2)c2ccccc21)NCCc1ccccc1 (configuration not stated) returned FLuc counter 0%.
Cn1c2ccccc2c2nnc(SCC(=O)Nc3cccc(O)c3)nc21 was read as NPC1 promoter act -1%, Rab9 promoter act 6%, FLuc counter 6.7µM*, ELG1 genotox 11% and p53 reactivator -40%.
`Cc1nc2nc[nH]n2c(=O)c1CCOC(=O)c1c(F)cccc1F` gave NPC1 promoter act -2%, SMN2 splice enh 7%, Rab9 promoter act 3%, FLuc counter inconclusive, ELG1 genotox 2% and p53 reactivator -3%.
Screening COC(=O)Cn1c(=NC(=O)c2ccc3c(c2)OCCO3)sc2ccccc21 returned FLuc counter 8.5µM*.
Cc1cc(NC(=O)c2ccc3c(c2)OCCO3)no1 was read as NPC1 promoter act inconclusive, SMN2 splice enh 3.5µM*, Rab9 promoter act 0.45µM*, FLuc counter 1.2µM* and ELG1 genotox 0.65µM*.
Cc1ccc(C2=NN(CC(=O)NCCCN(CC(C)C)CC(C)C)C(=O)CC2)cc1 was read as FLuc counter 2%.
Screening Cc1cc(C)cc(NC(=O)C(C)N2Cc3ccccc3C2=O)c1 (configuration not stated) returned FLuc counter 4%.
Screening Cc1ccc(C(=O)Nc2ccc3c(c2)OCO3)cc1Cl returned NPC1 promoter act 0.89µM*, Rab9 promoter act 2.5µM*, FLuc counter 2.4µM*, ELG1 genotox 4.6µM* and p53 reactivator 23%.
Screening Cc1ccc(/C=N\NC(=O)c2csnn2)cc1 returned NPC1 promoter act 3.5µM*, SMN2 splice enh -3%, Rab9 promoter act 2.5µM*, FLuc counter 3.8µM*, ELG1 genotox inconclusive and p53 reactivator 11%.
Screening Cc1ccc(O)c(NC(=S)NC(=O)C(C)C)c1 returned NPC1 promoter act 12%, Rab9 promoter act 11%, FLuc counter -20%, ELG1 genotox 14% and p53 reactivator 6%.
For COc1cccc(C(=O)NC23CC4CC(CC(C4)C2)C3)c1 the results were NPC1 promoter act 3%, Rab9 promoter act 4%, FLuc counter 17µM*, ELG1 genotox 10% and p53 reactivator 7%.
CCc1ccc(C(=O)/C=C/c2ccc([N+](=O)[O-])o2)cc1 was read as NPC1 promoter act -11%, SMN2 splice enh -92%, Rab9 promoter act -29%, FLuc counter 11µM*, ELG1 genotox inconclusive and p53 reactivator -15%.
Screening O=C(Nc1ccc(CN2CCOCC2)cc1)c1ccc(Cl)cc1Cl returned NPC1 promoter act 15%, Rab9 promoter act 0%, FLuc counter inconclusive and ELG1 genotox 12%.
Screening CCOc1ccc(/C=C/C(=O)Nc2cccc(C(C)=O)c2)cc1 returned NPC1 promoter act inconclusive, SMN2 splice enh inconclusive, Rab9 promoter act inconclusive, FLuc counter 1.2µM*, ELG1 genotox 7% and p53 reactivator 27%.
Screening CCC1(CC)Nc2ccccc2C(=O)N1c1ccc(OC)cc1 returned NPC1 promoter act 2µM*, Rab9 promoter act 2.5µM*, FLuc counter 11µM*, ELG1 genotox inconclusive and p53 reactivator 9%.
Screening N#Cc1ccsc1NC(=O)c1cccc([N+](=O)[O-])c1 returned NPC1 promoter act 7%, SMN2 splice enh -57%, Rab9 promoter act 12%, FLuc counter -11%, ELG1 genotox -4% and p53 reactivator 3%.
`CN(C)c1ccc(-c2nc3ccccc3c(=O)[nH]2)cc1` gave NPC1 promoter act 0.35µM*, Rab9 promoter act 0.25µM*, FLuc counter 0.6µM*, ELG1 genotox 0.82µM* and p53 reactivator 5%.
[O-][N+](=Nc1ccccc1)c1ccccc1 was read as SMN2 splice enh 4%.
`COc1cccc(NC(=O)c2cnsn2)c1` gave NPC1 promoter act 29%, SMN2 splice enh -12%, Rab9 promoter act 15%, FLuc counter inconclusive, ELG1 genotox inconclusive and p53 reactivator 10%.
For Cc1ccc(-c2cc(N)n(-c3ccccc3)n2)cc1 the results were NPC1 promoter act 1.1µM*, SMN2 splice enh 11µM*, Rab9 promoter act 2.8µM*, FLuc counter 1.7µM*, ELG1 genotox inconclusive and p53 reactivator 23%.
Screening O=C1Nc2c(c(=O)[nH]c(=O)n2-c2ccc(Cl)cc2)C1(NS(=O)(=O)c1ccccc1)C(F)(F)F (configuration not stated) returned SMN2 splice enh 21% and FLuc counter -16%.
For CCOc1ccc(-n2nc3ccc(NC(=O)CC)cc3n2)cc1 the results were NPC1 promoter act inconclusive, Rab9 promoter act inconclusive, FLuc counter 2.7µM*, ELG1 genotox 17% and p53 reactivator 16%.
Screening O=c1n(S(=O)(=O)c2cccc3cccnc23)c2ccccc2n1S(=O)(=O)c1cccc2cccnc12 returned NPC1 promoter act -2%, SMN2 splice enh 11µM*, Rab9 promoter act -1%, FLuc counter -2%, ELG1 genotox -2% and p53 reactivator -2%.
`CCOC(=O)c1c(N)sc(C(N)=O)c1C` gave NPC1 promoter act 10%, SMN2 splice enh 12%, Rab9 promoter act 1%, FLuc counter -14%, ELG1 genotox 3% and p53 reactivator 1%.
CCc1ccc(CNC(=O)C2CCC(=O)N(CCc3ccc(Cl)cc3)C2)nc1 (configuration not stated) was read as NPC1 promoter act 0%, Rab9 promoter act 1%, FLuc counter -1%, ELG1 genotox -2% and p53 reactivator -15%.

Assay outcomes as filed in PubChem.
